Source: PubChem BioAssay (NCATS)
Records with an inconclusive call do not appear. Where a call stands in place of a potency, no number is given. Active and inactive are the calls of the source. The call rests on the fitted dose curve; in most records, active means well fitted curve in the direction sought with a large enough effect; inconclusive means small, poorly fitted or top-dose-only effect, or another doubt; inactive means no such curve, though single readings can be large; an effect the other way counts as inactive or inconclusive. Square brackets hold non-standard residues; d marks the D form. Peptide text beside a SMILES is read from it. * marks the point of attachment. ξ: configuration not given here. Hexanoyl = CCCCCC(=O)*; ξL = CC(C)CC(N)C(=O)O

Tests used:
[1] = HEK-293 Cancer Cell Toxicity qHTS against the NCATS CANVASS Library (AID 1347355); further: nearly all actives have a fitted effect of over 65% in size; further: potency means the concentration at half of the fitted maximal effect; on outcome: series mostly up to about 46 µM
Method in brief: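 Luminescent ATP read-out (CellTiter-Glo, 15min at room temperature) measures survival after cells face an 11-point compound series for 72 hours at 37 degrees C/5% CO2.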

[2] = HPAF-II 24hr Apoptosis Induction qHTS against the NCATS CANVASS Library (AID 1347356)
Method in brief: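 Luminescent caspase-3/7 signal (DEVD substrate, Caspase-Glo) served as read-out, taken 15 min after reagent addition to HPAF-II cells exposed 24 h to compounds.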

[3] = HEK293 18hr Apoptosis Induction qHTS against the NCATS CANVASS Library (AID 1347357)
Method in brief: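 HEK293 cells (500 per well, DMEM with 10% FBS) were treated with natural products, incubated 18 hours at 37 degrees C, then caspase-3/7 activity was read by Caspase-Glo luminescence after 15 min at room temperature.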

[4] = HPAF-II 12hr Apoptosis Induction qHTS against the NCATS CANVASS Library (AID 1347358)
Method in brief: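 500 HPAF-II cells/well; cmpds 11-pt; 12 hr, 37 degrees C/5% CO2; Caspase-Glo 3/7 added, 15 min RT dark; luminescence read. Doxorubicin titration as control.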

[5] = HEK293 24hr Apoptosis Induction qHTS against the NCATS CANVASS Library (AID 1347359)
Method in brief: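 HEK293 cells (500/well, DMEM + 10% FBS) were exposed to compounds in an 11-point series for 24 hours at 37 degrees C, then caspase-3/7 activity was read by Caspase-Glo DEVD luciferase luminescence after 15 min.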

[6] = HPAF-II 18hr Apoptosis Induction qHTS against the NCATS CANVASS Library (AID 1347360)
Method in brief: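 HPAF-II cells (500/well, DMEM + 10% FBS) were exposed to compounds for 18 hours at 37 degrees C. Caspase-3/7 activity was then read by Caspase-Glo 3/7 luminescence after 15 min at room temperature.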

[7] = tested on: NAD(P)H diaphorase (Clostridium kluyveri); test: Diaphorse counterscreen qHTS: Assay Interference Panel against the NCATS CANVASS Library (AID 1347362)
Method in brief: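 Clostridium kluyveri diaphorase in PBS with 0.01% Tween-20 was preincubated 15 min at room temperature in the dark with compounds (11-point series). Resorufin fluorescence (ex 525/20, em 598/25) was read 5 min after adding resazurin/NADH.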

[8] = SDT Cancer Cell Toxicity qHTS against the NCATS CANVASS Library (AID 1347365); further: nearly all actives have a fitted effect of over 60% in size; further: potency means the concentration at half of the fitted maximal effect
Method in brief: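 qHTS, SDT dog glioma line, 500 cells/well; cpds 11 pts; 72 hr, 37C, 5% CO2; CellTiterGlo ATP luminescence.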

[9] = qHTS for ATAD5 Agonist screened against the NCATS CANVASS Library (AID 1347367);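 further: luciferase reporter driven by ATAD5 which rises upon DNA damage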
Method in brief: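 HEK293T cells stably carrying an ATAD5-controlled luciferase reporter (2000 cells/well) attached for 5 hr, then received compounds in an 11-point series for 16hr at 37C. Luminescence was read after a 30 min room-temperature reagent step.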

[10] = MCF7 Cancer Cell Toxicity qHTS against the NCATS CANVASS Library (AID 1347369); further: potency means the concentration at half of the fitted maximal effect
Method in brief: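 MCF7, 500 cells/well; cpds 11-pt qHTS; 72 hr, 37C/5% CO2; CellTiterGlo ATP luminescence.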

[11] = qHTS for ATAD5 Antagonist screened against the NCATS CANVASS Library (AID 1347370); further: nearly all actives have a fitted effect of over 65% in size; further: potency means the concentration at half of the fitted maximal effect
Method in brief: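 HEK293T cells with stably integrated ATAD5-luciferase reporter, 2000/well, 5 h attachment; compounds plus 10 µM 5-fluorouridine, 16 h at 37 °C. Luciferase luminescence read, with CellTiter-Fluor viability read first.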

[12] = J3T Cancer Cell Toxicity qHTS against the NCATS CANVASS Library (AID 1347371); further: potency means the concentration at half of the fitted maximal effect
Method in brief: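 Cells plated at 500 per well, compounds pin-transferred, plates incubated 72 hr at 37C, then CellTiterGlo added and luminescence read to measure ATP content.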

[13] = target: Nuclear receptor subfamily 1 group I member 3 (Homo sapiens) (UniProt Q14994); test: qHTS for Constitutive Androstane Receptor (CAR) Agonist screened against the NCATS CANVASS Library (AID 1347373);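 further: every well also contained 1.5 µM PK11195 alongside the test compound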
Nuclear receptor subfamily 1 group I member 3 (Homo sapiens), sequence (Q14994 whole entry, looked up): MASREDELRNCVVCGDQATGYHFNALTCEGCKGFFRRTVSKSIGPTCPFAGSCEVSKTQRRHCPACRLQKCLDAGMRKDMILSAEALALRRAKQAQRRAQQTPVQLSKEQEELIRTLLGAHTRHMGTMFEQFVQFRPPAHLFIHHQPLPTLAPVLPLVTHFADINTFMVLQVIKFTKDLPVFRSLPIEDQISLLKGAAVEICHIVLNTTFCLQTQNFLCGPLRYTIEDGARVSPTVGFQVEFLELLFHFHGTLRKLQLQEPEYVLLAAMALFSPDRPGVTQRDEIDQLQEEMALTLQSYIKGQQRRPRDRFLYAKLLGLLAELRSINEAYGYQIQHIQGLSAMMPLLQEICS
Method in brief: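 HepG2-hCAR-CYP2B6 cells, 2500/well, attached 4hr; cpd + PK11195 1.5uM final; 24hr 37C 5% CO2. CellTiter-Fluor viability read, then ONE-Glo luminescence for CAR activation.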

[14] = qHTS for Hypoxia signaling pathway (HIF-1) agonists against the NCATS CANVASS Library (AID 1347375)
Method in brief: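 ME-180 HRE-bla reporter cells; 2,000/well, 0.5% dialyzed FBS; cpd added after 5 h, 17 h 37C/5% CO2; CCF4-AM 2 h RT; FRET 460/530 nm; CellTiter-Glo viability same wells, 30 min.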

[15] = qHTS for H2AX Agonists against the NCATS CANVASS Library (AID 1347378); further: potency means the concentration at half of the fitted maximal effect
Method in brief: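 CHO-K1 cells were plated overnight at 37C, then exposed to compounds (concentration series, 0.76% DMSO final) for 3 hr at 37C. Lysates received Eu-cryptate anti-pH2AX (S139) and d2 anti-H2AX antibodies; after 24 hr at room temperature, TR-FRET 665/620 nm ratio was read.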

[16] = qHTS for Inflammasome Signaling Inhibitors: IL-1-beta AlphaLISA screen against the NCATS CANVASS Library (AID 1347379);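 further: human THP-1 cells primed with LPS then triggered with ATP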
Method in brief: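 THP-1 cells pretreated 1 hr with compound (up to 57.5 uM final), then stimulated with LPS (250 ng/mL final) and ATP (1.25 mM final). Secreted IL-1B measured by AlphaLISA after 16 hr; glyburide as positive control.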

[17] = qHTS for Activators of p53 Stress Response Pathway screened against the NCATS CANVASS Library (AID 1347388)
Method in brief: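 p53RE-bla HCT-116 cells (4000/well) were plated 5 h at 37C, exposed to compounds for 16 h at 37C over an 11-point concentration series, then loaded with CCF4 for 2 h at room temperature; 460/530 nm emission ratio read.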

[18] = qHTS assay for small molecule disruptors of mitochondrial membrane potential screened against the NCATS CANVASS Library (AID 1347389); further: series mostly up to about 46 µM; nearly all actives have a fitted effect of over 60% in size
Method in brief: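 HepG2, 2,000 cells/well, attached overnight; compound 1 hr, 37C, 5% CO2; Mito-MPS dye 30 min, 37C; fluorescence 535 nm (monomer) and 590 nm (aggregate); decreased 590/535 ratio = depolarization.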

[19] = qHTS for activators of dead-cell proteases activity screened against the NCATS CANVASS Library (AID 1347392);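 further: luminescence from protease leaking out of membrane-damaged cells cleaving impermeant substrate; rising signal means more cytotoxicity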
Method in brief: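 HepG2 cells (2000/well) attached 18 h at 37C, then exposed 5 h to compounds (11-point qHTS). Dead-cell protease activity read as luminescence from cell-impermeant AAF-aminoluciferin substrate after 15 min at room temperature.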

[20] = qHTS for inhibitors of Wild type Zika virus screened against the NCATS CANVASS Library (AID 1347396);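 further: ATP luminescence of surviving cells so rescue from viral cell killing; series mostly up to about 46 µM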
Method in brief: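 Protection against wild-type Zika cytopathic effect is measured in African green monkey Vero 766 cells exposed to an 11-point compound series. Surviving cells are quantified by CellTiter Glo luminescence after 72 h.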

| Compound | Potency [1] | outcome [2] | Potency [3] | Potency [4] | Potency [5] | Potency [6] | Potency [7] | Potency [8] | Potency [9] | Potency [10] | Potency [11] | Potency [12] | Potency [13] | outcome [14] | Potency [15] | Potency [16] | Potency [17] | Potency [18] | Potency [19] | outcome [20] |
| --- | --- | --- | --- | --- | --- | --- | --- | --- | --- | --- | --- | --- | --- | --- | --- | --- | --- | --- | --- | --- |
| CN1C(=O)C(=O)N2C(=C[C@]3(c4c[nH]c5ccccc45)c4ccccc4N[C@H]23)C1=O | inactive | inactive | inactive | inactive | inactive | inactive | inactive | inactive | inactive | inactive | inactive | inactive | inactive | inactive | inactive | inactive | inactive | inactive | inactive | inactive |
| COc1ccc([C@@H]2c3cc4c(cc3C(=O)C(C)C2C)OCO4)cc1OC (some centres not stated) | inactive | inactive | inactive | inactive | inactive | inactive | inactive | inactive | inactive | inactive | – | inactive | – | inactive | inactive | inactive | inactive | inactive | inactive | inactive |
| CCCCCC(=O)N[C@@H](CC(C)C)C(=O)N[C@H](C=O)CCC(=O)O (Hexanoyl-Leu-Glu-aldehyde) | inactive | inactive | inactive | inactive | inactive | inactive | inactive | inactive | inactive | inactive | inactive | inactive | inactive | inactive | inactive | inactive | inactive | inactive | inactive | inactive |
| C=C1C[C@]23C=CC(=O)[C@@](C)(CCCC(C)C(=O)N[C@@H](CO)C(=O)O)[C@@H]2C[C@@H]1CC3 (some centres not stated) | inactive | inactive | inactive | inactive | inactive | inactive | inactive | inactive | inactive | inactive | inactive | inactive | inactive | inactive | inactive | inactive | inactive | inactive | inactive | inactive |
| C=C(Cl)[C@](Cl)(CBr)CC[C@@H](Br)C(C)(C)Cl | 9.35 µM (active) | inactive | inactive | inactive | inactive | inactive | inactive | – | inactive | 6.59 µM (active) | 23.4 µM (active) | 4.18 µM (active) | inactive | – | 4.86 µM (active) | 4.85 µM (active) | inactive | inactive | – | inactive |
| CCC(C)=C1OC(=O)[C@H](C)[C@H](O)[C@H](Cc2cccnc2)NC(=O)C(NC(=O)c2ncccc2O)C(C)OC1=O (some centres not stated) | inactive | inactive | inactive | inactive | inactive | inactive | – | inactive | inactive | inactive | inactive | inactive | inactive | inactive | inactive | inactive | inactive | inactive | inactive | inactive |
| CN1CC[C@@]23c4ccccc4N[C@@H]1[C@@]21CCN(C)[C@@H]3Nc2ccccc21 | inactive | inactive | inactive | inactive | inactive | inactive | inactive | inactive | inactive | inactive | inactive | inactive | inactive | – | inactive | – | inactive | inactive | inactive | inactive |
| CC[C@@H](C)[C@H]1NC(=O)C(CC(C)C)NC(=O)[C@@H](CC(C)C)NC(=O)[C@H](Cc2c[nH]c3ccccc23)NC(=O)CNC(=O)[C@@H](CC(N)=O)NC1=O (stereo partly drawn) (cyclo(GW[dL][ξL][dI][dN])) | 11.8 µM (active) | inactive | inactive | inactive | inactive | inactive | inactive | 16.6 µM (active) | – | – | inactive | – | inactive | inactive | inactive | inactive | inactive | – | – | inactive |
| O=Cc1ccc2n1C[C@]1(C[C@H](O)[C@@H](CO)O1)OC2 | inactive | inactive | inactive | inactive | inactive | inactive | inactive | inactive | inactive | inactive | inactive | inactive | inactive | inactive | inactive | inactive | inactive | inactive | inactive | inactive |
| COC(=O)[C@]1([C@H]2CCC(=O)O2)CC(=O)c2c(O)cc(C)cc2O1 | inactive | inactive | inactive | inactive | inactive | inactive | inactive | inactive | inactive | inactive | inactive | inactive | inactive | inactive | inactive | inactive | inactive | inactive | inactive | inactive |
| C[C@@]1(CCC(=O)Nc2c(O)ccc(C(=O)O)c2O)C(=O)C=C[C@]23C[C@H]4C[C@H](O[C@@]4(C)C2)C31 (some centres not stated) | inactive | inactive | inactive | inactive | inactive | inactive | inactive | inactive | inactive | inactive | inactive | inactive | inactive | inactive | inactive | inactive | inactive | inactive | inactive | inactive |
| CC(=O)c1c(C)cc2c(c1O)C(=O)c1c(O)cc(O)cc1C2=O | inactive | inactive | inactive | inactive | inactive | inactive | inactive | inactive | inactive | inactive | inactive | inactive | inactive | inactive | inactive | inactive | inactive | inactive | inactive | inactive |
